According to ChEMBL document CHEMBL3988442, “University of Dundee, Small-Polar-MMV Screening Library” (2021):
Hit rate of the full screen: of about 48,000 compounds, about 13,000 (27%) showed an effect of 50% or more. The list shows a part of the results.

tested on: Wolbachia pipientis; assay: Anti-Wolbachia Cell-Based Screen; assay type: functional; design: scale not given: in the data most compounds retested in dose-response had high values; conditions: 5 µM

| Compound | Percent Effect [%] |
| --- | --- |
| O=c1c2cnc(N3CCCC3)nc2ccn1-c1cccc(F)c1 | -1.705 |
| Cc1n[nH]c(C)c1NC(=O)c1cccc(OCC(F)(F)F)n1 | 9.795 |
| CCCc1nnc([C@H]2CCN(Cc3ncc[nH]3)C2)o1 | 2.62 |
| CNC(=O)C1CN(C(C)C)CCN1c1ncccn1 (stereo not given) | 82.95 |
| CC(=O)N1CCc2[nH]cnc2C12CCN(C(=O)CCn1cccn1)CC2 | -18.33 |
| O=C(NCC1=CCCCC1)C(c1cccnc1)N1CCOCC1 (stereo not given) | -8.257 |
| CC(C)c1nc(CN2CCCCC2Cn2cncn2)cs1 (stereo not given) | 82.22 |
| O=C(Cc1cccc(F)c1)N1CCc2ncnc(NC3CC3)c2CC1.O=C(O)C(F)(F)F | 106 |
| Cc1csc2c(C3CCN(CCOc4ccccc4F)CC3)nc(C)n12 | 93.69 |
| O=C(CCc1cc2n(n1)CCCN(Cc1ccccc1F)C2)NC1CC1 | 0.7471 |
| CN(c1ncccc1CNS(=O)(=O)N1CCOCC1)C1CCCCC1 | 1.985 |
| O=C(NCCNc1cnccn1)N1CC=C(c2ccc(O)cc2)CC1 | -14.06 |
| O=C(COc1ccccc1)NS(=O)(=O)Cc1ccccc1 | 9 |
| Cc1oncc1C(=O)N1CC[C@H]2[C@H](CO[C@@H]2CNS(C)(=O)=O)C1 | -5.011 |
| CN(Cc1cnn(C)c1)C(=O)NCc1nnc2n1CCC2 | -11.71 |
| CN1CC2(CCN(C(=O)c3cccnc3)CC2)c2cccc(F)c21.Cl | 104.8 |
| O=C(c1nc(-c2ccc3cc[nH]c3c2)no1)N1CCCC1 | 5.655 |
| CCn1c(CC2CCN(C(=O)c3cc(CC(C)C)on3)CC2)n[nH]c1=O | 3.496 |
| CC1CCN(CC(O)CNc2ccccn2)CC1 (stereo not given) | -1.4 |
| Cc1nc2c(c(NCc3ccccc3)n1)CCN(C(=O)C1CCC1)CC2 | -5.333 |
| CNS(=O)(=O)c1ccc(CNC(=O)Nc2cc(C)on2)s1 | -23.04 |
| Cc1cc(CN2CCN(C(C)c3nc(C4CC4)no3)CC2)no1 (stereo not given) | 2.927 |

| Compound | Percent Effect [%] |
| --- | --- |
| CN(CCCc1cnn(C)c1)C(=O)Nc1cccc2[nH]nnc12 | -5.738 |
| CCCOC1CCCN(C(=O)c2csc(S(N)(=O)=O)c2)C1 (stereo not given) | 6.923 |
| CC(C)N1CCC(NC(=O)NCCC(=O)NCc2ccccc2)C1 (stereo not given) | -0.958 |
| Cc1n[nH]c(=O)c2c(NC(=O)CN3CCOCC3)oc(C)c12 | 3.045 |
| COc1ccccc1N1CCC(CNCc2cccc(O)c2)C1 (stereo not given) | -3.366 |
| CC(=O)N[C@@H]1CN(Cc2nnc(-c3ccccc3)o2)C[C@H]1C(C)C | 0.5134 |
| O=C1CCCN1Cc1ncn2c1CN(C(=O)c1cccc(F)c1)CCC2 | 7.876 |
| Cc1ccccc1N1CCN(C(=O)c2ncc(F)cc2F)C(C)C1 (stereo not given) | 9.425 |
| CN(Cc1nc(-c2ccccc2)no1)Cc1cnc(N2CCOCC2)s1 | 97.7 |
| CC(CNc1nccc(C(C)C)n1)Oc1cccnc1 (stereo not given) | 15.19 |
| O=C1N[C@@H]2CCN(C(=O)N3CCOCC3)[C@@H]2C(=O)N1Cc1ccccc1 | 7.346 |
| CC(C)NC(=O)N[C@H]1C[C@@H](Cc2cc(CN3CCOCC3)on2)C1(C)C | -0.1597 |
| Cc1cnn(CC(=O)Nc2cc(-n3nnnc3C3CC3)ccc2F)c1 | -3.572 |
| CCNC(=O)N(C)CCCc1n[nH]c(N)c1C#N | -6.653 |
| CC(Cc1cn(CCc2n[nH]c(=O)[nH]2)nn1)c1ccccc1 (stereo not given) | 124.9 |
| Cc1nc2sccn2c1CNc1ccc(C(=O)O)cc1 | 3.655 |
| O=C(NCCNc1ncccn1)N1CC=C(c2ccccc2)CC1 | 13.59 |
| COc1cc(OC)cc(C2CCN(CC(=O)NCC(F)(F)F)C2)c1 (stereo not given) | -9.174 |
| CCN(Cc1ccco1)C(=O)NCC(c1cccs1)N(C)C (stereo not given) | -4.593 |
| CN(C)Cc1ccc(C(=O)N2CCCC(n3cccn3)C2)cc1 (stereo not given) | 13.31 |
| CN(C)c1ncc(-c2ccc(C(N)=O)cc2)c(C2CCNC2)n1.Cl (stereo not given) | 101.4 |
| Cc1cc(C)n(C2CCCN(C(=O)c3c[nH]c(=O)c(Cl)c3)C2)n1 (stereo not given) | -7.23 |

| Compound | Percent Effect [%] |
| --- | --- |
| CC(O)Cc1cn(CC2CCN(c3nccc4occc34)CC2)nn1 (stereo not given) | 2.668 |
| CCc1ncnc2c1CCN(c1ncc(F)cn1)CC2 | -14.13 |
| Cc1nnc(-c2cccc(C#N)c2)n1C1CCCN(C(C)C)C1=O (stereo not given) | 109.2 |
| Cn1cnc(CN2Cc3nccn3CC2c2ccccc2)c1 (stereo not given) | 137.8 |
| CN(C)c1nc(O)cc(C2CCN(C(=O)Cc3ccccn3)C2)n1 (stereo not given) | 148.4 |
| Cc1nnc2n1CCN(C(=O)c1cn(-c3ccccc3)nn1)C2 | 102.5 |
| Cn1cc(C(=O)NC2CCN(C(=O)NCCSC(F)(F)F)CC2)cn1 | 19.88 |
| CC1CCN(C(=O)CSCCN2CCOCC2)CC1 | 94.74 |
| CC(C)N1CCCC(C(=O)N2CCc3c(nc(CC4CC4)[nH]c3=O)C2)C1 (stereo not given) | 6.947 |
| COC(=O)CC(c1ccc(OC)c(OC)c1)c1oc(C)cc(=O)c1O (stereo not given) | 10.24 |
| O=C(c1ccc(-n2cccn2)nc1)N1CCC(c2ccc(O)cc2)CC1 | -5.1 |
| CN(C)[C@@H]1CCN(c2ncccn2)[C@H]1Cc1ccncc1.O=C(O)C(F)(F)F.O=C(O)C(F)(F)F | -8.933 |
| FC(F)(F)Sc1ccc(NCc2nnc(C3CC3)o2)cc1 | 4.65 |
| Cc1nc(CN2CCn3cc(CNC(=O)C4CCC4)nc3C2)cs1.O=C(O)C(F)(F)F | -18.19 |
| CN1CCN(C2CCN(CC(=O)NCC(F)(F)F)CC2)C1=O | -4.835 |
| O=C(Nc1cnc2n1CCCC2)c1cccc(OCC(F)(F)F)c1 | -7.584 |
| CCO[C@@H]1CCN(c2ccc(C)nn2)[C@@H]1Cc1cnn(C)c1 | 109.6 |
| CC(O)CN(C)C(=O)CCNC(=O)OC(C)(C)C (stereo not given) | 96.59 |
| CN(C)CCN1CCC2(CCCN(Cc3cccn3C)C2)C1=O.O=C(O)C(F)(F)F.O=C(O)C(F)(F)F (stereo not given) | -29.62 |
| Cc1ccc(CC(=O)N2Cc3nccn3CC(CN(C)C)C2)cc1.O=C(O)C(F)(F)F (stereo not given) | 14 |
| Cc1ccc2c(C)c(C(=O)NCCc3csc(N)n3)oc2c1 | 32.42 |
| O=C(CN(Cc1ccccc1)CC1CCOCC1)NC(=O)NC1CC1 | 17.45 |

| Compound | Percent Effect [%] |
| --- | --- |
| CCc1ncc(C(=O)N2CCN(c3cnn(C)c(=O)c3)CC2)cn1 | -4.796 |
| COc1c(CNCc2cccc(CN(C)C)c2)c(C)nn1C.Cl | -1.675 |
| CN(Cc1ccco1)[C@@H]1CN(C(=O)c2ccnnc2)[C@@H]2CCCO[C@H]12.O=C(O)C(F)(F)F | 0.1298 |
| Cc1ccoc1C(=O)N1CCc2ncnc(-c3cnn(C)c3)c2CC1 | 95.42 |
| Cc1noc(C)c1CN(C)c1nccc(C(F)(F)F)n1 | -2.519 |
| CCCn1ncc(C(=O)N2CCN(C3CCCC3)CC2)c1C | 4.008 |
| COc1ccc(CNc2n[nH]c(C)n2)cc1 | 96.08 |
| COc1c(C)cnc(CN(C)C(=O)c2ccccc2F)c1C | -7.265 |
| COc1ccc(Oc2ncccc2NC(=O)N2CC[C@H](O)C2)cc1 | 8.282 |
| COCCNC(=O)C1CN(Cc2ccsc2)Cc2ccnn2C1 (stereo not given) | 3.328 |
| COCc1nc(C(=O)N2CCCC(n3ccnc3C(C)C)C2)cs1 (stereo not given) | 114 |
| CCS(=O)(=O)N1Cc2nccn2CC(Cn2cncn2)C1 (stereo not given) | 101.6 |
| COc1ccc(CN2CCc3c(nc(-c4ccccn4)[nH]c3=O)C2)cc1 | 130.9 |
| Cc1cnn(CCCNC(=O)NC(C)C(=O)Nc2ccccc2)c1 (stereo not given) | 105.3 |
| Cc1ccc(CN(C)Cc2cnc(N3CCOCC3)s2)o1 | 116.2 |
| COc1cccc2c1N(Cc1nc(C3CC3)no1)CCC2 | -12.66 |
| Cc1nn2c(N3CCC(C(N)=O)CC3)cc(-c3ccccc3)nc2c1C | 0.08495 |
| COCCN1CCN(CC(O)c2cc(OC)ccc2OC)CC1 (stereo not given) | 7.391 |
| O=C(Cn1cccnc1=O)NCCc1ccc2c(c1)OCCO2 | 1.93 |
| CC(C)NC(=O)CC(C)NCc1ccc(F)cc1Cl (stereo not given) | 10.92 |
| Cn1cc(CN2CCS(=O)(=O)C(C)(C)C2)cn1 | 112.3 |
| Cn1ccc2c(C(=O)NCCCN3CCCC3)cccc21 | 7.133 |

| Compound | Percent Effect [%] |
| --- | --- |
| Cc1cc(-c2nccn2CCN2CCCCC2CO)oc1C (stereo not given) | 12.23 |
| COCCNC(=O)Cn1c(-c2cccc(Cl)c2)nc(C)c(CCO)c1=O | 141.8 |
| c1cncc(COCC2CN(Cc3ccncc3)Cc3ccnn3C2)c1 (stereo not given) | -8.453 |
| Cc1oncc1C(=O)N[C@@H]1CN(Cc2ccoc2)C[C@@H]2CCCO[C@@H]21.O=C(O)C(F)(F)F | 105.5 |
| Cc1cc(NCCS(C)(=O)=O)nc2ccccc12 | 2.58 |
| COc1ccc(N2CCCC3(C2)CN(c2ncccn2)CCO3)cc1 (stereo not given) | 2.929 |
| CN(Cc1ccc2c(c1)OCO2)C(=O)c1ccc(C2CCCO2)s1 (stereo not given) | -6.874 |
| CN(C)C[C@@H]1CN(Cc2ccccc2C#N)C[C@@H]1CO | 8.186 |
| COc1ccc2c(C(=O)N(C)C)cc(-c3cnc(N)nc3)nc2c1 | -11.66 |
| CC(=O)N1CCCC1c1nnn2cc(Nc3ccccc3)ccc12.O=C(O)C(F)(F)F (stereo not given) | -10.64 |
| Cc1cc(C(=O)N(CC(=O)O)CC(C)C)ccc1F | 96.02 |
| N#Cc1cccc(Oc2ccc(CN3CCCC3)cc2Cl)n1 | 1.122 |
| CC(C)c1cc(N2CCC(NS(C)(=O)=O)CC2)n2nccc2n1 | -0.6269 |
| O=C(O)C(F)(F)F.O=C(O)c1c(-c2cncnc2)ncc2c1CCN(CC1CCOC1)C2 (stereo not given) | 114.1 |
| Cc1ccc(CN2CCN(c3nc4c(s3)c(C)nn4C)C(C)C2=O)cc1 (stereo not given) | -1.858 |
| c1cnn(CC2CCCN2Cc2ccc(-n3cccn3)cc2)c1 (stereo not given) | 123 |
| CN(C(=O)CNc1ccc(C#N)cc1)C1CCN(c2ccccn2)CC1 | 6.622 |
| CCc1nccn1-c1cccc(C2CCCN(C3CCCCC3)C2)n1 (stereo not given) | 96.78 |
| CC(C)=CCN1CCN(C(C)c2cccnc2)CC1 (stereo not given) | 2.838 |
| COCCn1ccnc1C1CCN(C(=O)c2cccc(COC)n2)CC1 | -13.9 |
| CN(CCN1CCCCCC1)Cc1cnc(N)nc1 | -0.8813 |
| O=C(CCN1CCc2[nH]nc(C(F)(F)F)c2C1)Nc1ccccc1 | -5.362 |
